Source: PMC4336329 (PLoS ONE, 2015)
Among all 310,000 compounds or so, about 14,000 (4.5%) showed an effect of 50% or more. Effects have a minus sign here. The full list was thinned out, with strong results kept by preference.

The molecules below were run against human ether-à-go-go-related gene (hERG) potassium channel (human, UniProt Q12809) (assay: primary screen, population patch clamp on CHO cells stably expressing hERG; higher = less effect of the substance).
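Note: peak tail current of the secondary pulse compared with the same well before compound.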

human ether-à-go-go-related gene (hERG) potassium channel, sequence (Q12809 whole entry, looked up): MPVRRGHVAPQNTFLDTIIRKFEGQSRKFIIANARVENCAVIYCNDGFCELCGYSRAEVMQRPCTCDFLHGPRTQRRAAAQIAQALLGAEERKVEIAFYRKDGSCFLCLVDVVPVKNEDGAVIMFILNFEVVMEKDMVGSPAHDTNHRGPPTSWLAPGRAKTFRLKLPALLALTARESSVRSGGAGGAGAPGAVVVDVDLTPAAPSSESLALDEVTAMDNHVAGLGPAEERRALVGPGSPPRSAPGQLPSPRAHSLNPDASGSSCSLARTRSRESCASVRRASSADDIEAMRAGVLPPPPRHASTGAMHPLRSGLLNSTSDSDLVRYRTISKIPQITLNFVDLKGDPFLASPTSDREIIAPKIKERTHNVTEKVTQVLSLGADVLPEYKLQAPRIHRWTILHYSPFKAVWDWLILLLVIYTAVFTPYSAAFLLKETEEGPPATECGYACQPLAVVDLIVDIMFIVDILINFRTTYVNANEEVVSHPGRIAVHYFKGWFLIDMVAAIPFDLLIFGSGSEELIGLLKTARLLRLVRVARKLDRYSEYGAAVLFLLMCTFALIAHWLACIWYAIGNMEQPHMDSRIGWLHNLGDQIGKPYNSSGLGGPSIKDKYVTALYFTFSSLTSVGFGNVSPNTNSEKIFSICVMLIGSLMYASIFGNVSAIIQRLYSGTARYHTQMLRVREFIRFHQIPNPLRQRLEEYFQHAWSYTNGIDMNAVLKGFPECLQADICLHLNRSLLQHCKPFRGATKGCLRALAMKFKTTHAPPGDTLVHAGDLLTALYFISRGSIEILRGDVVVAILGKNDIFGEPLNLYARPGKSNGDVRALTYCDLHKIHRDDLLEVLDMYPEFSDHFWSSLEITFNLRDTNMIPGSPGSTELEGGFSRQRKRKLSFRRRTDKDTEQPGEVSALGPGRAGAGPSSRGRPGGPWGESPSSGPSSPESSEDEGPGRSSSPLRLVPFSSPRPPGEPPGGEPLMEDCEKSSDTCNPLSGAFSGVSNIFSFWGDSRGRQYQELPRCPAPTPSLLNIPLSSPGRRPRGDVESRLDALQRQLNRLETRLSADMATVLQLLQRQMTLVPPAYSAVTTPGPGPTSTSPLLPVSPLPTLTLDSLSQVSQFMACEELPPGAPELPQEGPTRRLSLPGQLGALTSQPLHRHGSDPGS

SMILES | hERG current change (%, negative = inhibition) at 10uM [%]
CC(C(=O)N1CCCC1)N(C)CC(=O)Nc1cccc(F)c1 (stereo not drawn) | -0.435
Cc1nn(Cc2ccccc2)c(C)c1C(=O)N1CCN(CC(=O)Nc2ccccc2Cl)CC1 | -50.3
O=S(=O)(NCC(c1cccnc1)N1CCN(c2ccc(F)cc2)CC1)c1cccs1 (stereo not drawn) | -71.7
CCCC(C)NC(=O)CN1C(=O)c2cccc3cccc1c23 (stereo not drawn) | 1.42
COc1cc(Cl)c(C)cc1NC(=O)CN1CCCCCC1 | -0.067
O=C(CSc1nc2ccccc2c(=O)n1-c1ccccc1Cl)NC1CCS(=O)(=O)C1 (stereo not drawn) | 6.55
C=CCN1C(=O)c2ccc(C(=O)N(C)CC(=O)Nc3c(C)cccc3C)cc2C1=O | 15.4
Cc1ccc(N/C(N)=N/c2nc(CSc3nnc(C)s3)cc(=O)[nH]2)c(C)c1 | -8.86
CN(C)c1ccc(P(=O)(OC2CCCCC2)C(O)c2ccncc2)cc1 (stereo not drawn) | 11.2
O=C(COC(=O)Cc1ccccc1)Nc1ccc(SC(F)F)cc1 | 5.27
COc1ccc(C(=O)NCCCCc2ccccc2)cc1 | -4.68
CCN1CCN(S(=O)(=O)c2cc(C(=O)O)ccc2Cl)CC1.Cl | -3.34
CCCCN(Cc1ccccc1)C(=O)CCN1C(=O)C2C3C=CC(C3)C2C1=O (stereo not drawn) | 1.48
Cc1ccc(N2CC(C(=O)N3CCC(C(=O)Nc4nnc(C(C)C)s4)CC3)CC2=O)cc1 (stereo not drawn) | 10.7
Cc1c(NC(=O)CCC2CCCCC2)cc(C(=O)N2CCOCC2)cc1[N+](=O)[O-] | -10.2
Cc1c(CCN)ccc2c1[nH]c1ccccc12 | 0.0766
CN(C)CCN(C(=O)c1ccc(S(=O)(=O)N(C)c2ccccc2)cc1)c1nc2cc3c(cc2s1)OCO3.Cl | -2.57
C/C=C/c1ccc(OCCN2C(=O)NC(C)(C)C2=O)c(OC)c1 | 6.58
CC(C(=O)Nc1ccc(C#N)cc1)N(C)Cc1cccs1 (stereo not drawn) | -56.7
Cc1ccc(-c2nn(C)c(=O)c3ccccc23)cc1S(=O)(=O)N1CCCC1 | -40.6
CCN(C(=O)COC(=O)c1ccc2ccccc2c1)c1c(N)n(Cc2ccccc2)c(=O)[nH]c1=O | 14.1
COc1ccc(C(=O)Nc2ccc(Cl)cn2)cc1S(=O)(=O)N1CCCC1 | -48
Cc1ccc(C(CC(=O)N2CCNCC2)c2ccccc2)c(O)c1C (stereo not drawn) | -63.8
CSc1nncc(/C(C)=N\Nc2ccccc2)n1 | 9.18
